In the supplement of paper PMC10849652:
Targets with a hit are over-represented here; the source holds about 7,900 in all. About 0.6% of all pairs of compound and target were hits.

Experiments:
Assay in all cases: log2 fold change, soluble protein after heating vs DMSO (PISA); higher = thermal stabilisation; K562 cells, 10 uM, 30 min; active = over 0.2 and 3.5 SD of the protein, either way, in both replicates (recomputed)
saracatinib = compound: CN1CCN(CCOc2cc(OC3CCOCC3)c3c(Nc4c(Cl)ccc5c4OCO5)ncnc3c2)CC1 [saracatinib]
In short: (§1)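 K562 cells at 2×10^6 cells/mL were given 10 μM compound for 30 min. Aliquots then went through 3 min of heating across 48°C-58°C, were pooled, and were extracted in PBS with 0.5% NP-40 at 4°C, and the supernatant after 21,000xg for 90 min was quantified by TMTpro 16plex LC-MS/MS with channel sums equalised. Thermal stability relative to control samples, from duplicates, is given as log2 fold change.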

sotrastaurin = compound: CN1CCN(c2nc(C3=C(c4c[nH]c5ccccc45)C(=O)NC3=O)c3ccccc3n2)CC1 [sotrastaurin]
In short: as §1

alvocidib = compound: CN1CC[C@H](c2c(O)cc(O)c3c(=O)cc(-c4ccccc4Cl)oc23)[C@H](O)C1 [alvocidib]
In short: as §1

Tubastatin A = compound: CN1CCc2c(c3ccccc3n2Cc2ccc(C(=O)NO)cc2)C1 [Tubastatin A]
In short: as §1

[1] = compound: CNC(=O)C1=CC=CC=C1NC2=NC(=NC=C2Cl)NC3=C(C=C(C=C3)N4CCOCC4)OC
In short: as §1

defactinib = compound: CNC(=O)c1ccc(Nc2ncc(C(F)(F)F)c(NCc3nccnc3N(C)S(C)(=O)=O)n2)cc1 [defactinib]
In short: as §1

rucaparib = compound: CNCc1ccc(-c2[nH]c3cc(F)cc4c3c2CCNC4=O)cc1 [rucaparib]
In short: as §1

[2] = compound: CNc1nc(-c2ccc3c(N)n[nH]c3c2)cc(N2C[C@@H](C(=O)NC3CCCCC3)CC[C@H]2C)n1
In short: as §1

encorafenib = compound: COC(=O)N[C@@H](C)CNc1nccc(-c2cn(C(C)C)nc2-c2cc(Cl)cc(NS(C)(=O)=O)c2F)n1 [encorafenib]
In short: as §1

[3] = compound: COC(=O)[C@H](CCSC)NC(=O)C1=C(C=C(C=C1)NC[C@H](CS)N)C2=CC=CC=C2
In short: as §1

Measured: log2 fold change

NCAPD2 (UniProt Q15021)
inactive: saracatinib -0.052 | sotrastaurin -0.145 | alvocidib -0.029 | Tubastatin A 0.012 | [1] 0.111 | defactinib -0.052 | rucaparib 0.142 | [2] 0.008 | encorafenib 0.11 | [3] -0.025

MSH3 (UniProt P20585)
inactive: saracatinib -0.013 | sotrastaurin -0.003 | alvocidib -0.015 | Tubastatin A 0.045 | [1] -0.026 | defactinib 0.015 | rucaparib 0.031 | [2] -0.011 | encorafenib 0.069 | [3] -0.02

ORC5 (UniProt O43913)
inactive: saracatinib -0.081 | sotrastaurin 0.149 | alvocidib -0.195 | Tubastatin A 0.093 | [1] -0.097 | defactinib -0.182 | rucaparib 0.094 | [2] -0.009 | encorafenib 0.033 | [3] -0.05

MIS12 (UniProt Q9H081)
Sequence of UniProt Q9H081 (Q9H081 whole entry, looked up): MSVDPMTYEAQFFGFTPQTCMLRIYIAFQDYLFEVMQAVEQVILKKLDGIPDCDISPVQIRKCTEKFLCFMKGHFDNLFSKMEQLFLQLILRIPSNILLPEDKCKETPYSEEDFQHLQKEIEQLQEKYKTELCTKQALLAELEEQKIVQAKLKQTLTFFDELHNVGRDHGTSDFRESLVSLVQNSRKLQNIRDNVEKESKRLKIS
inactive: saracatinib 0.04 | sotrastaurin -0.014 | alvocidib -0.145 | Tubastatin A 0.031 | [1] 0.002 | defactinib -0.143 | rucaparib 0.021 | [2] -0.006 | encorafenib 0.021 | [3] -0.052

NACC1 (UniProt Q96RE7)
Sequence of UniProt Q96RE7 (Q96RE7 whole entry, looked up): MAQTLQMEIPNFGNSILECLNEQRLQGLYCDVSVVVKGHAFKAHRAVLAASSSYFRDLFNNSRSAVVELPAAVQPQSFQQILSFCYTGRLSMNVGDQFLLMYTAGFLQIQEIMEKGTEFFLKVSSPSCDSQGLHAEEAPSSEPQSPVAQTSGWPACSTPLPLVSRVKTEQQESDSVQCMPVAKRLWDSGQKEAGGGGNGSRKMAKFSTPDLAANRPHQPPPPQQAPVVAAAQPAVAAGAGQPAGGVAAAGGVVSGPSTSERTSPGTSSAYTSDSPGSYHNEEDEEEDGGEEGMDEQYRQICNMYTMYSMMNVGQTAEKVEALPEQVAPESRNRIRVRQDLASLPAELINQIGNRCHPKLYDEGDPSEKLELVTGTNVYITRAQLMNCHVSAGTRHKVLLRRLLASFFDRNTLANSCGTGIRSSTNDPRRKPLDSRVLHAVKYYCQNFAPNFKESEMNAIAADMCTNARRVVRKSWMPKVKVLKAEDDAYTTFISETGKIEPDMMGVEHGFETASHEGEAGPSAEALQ
inactive: saracatinib -0.055 | sotrastaurin -0.141 | alvocidib -0.26 | Tubastatin A 0.034 | [1] -0.063 | defactinib -0.312 | rucaparib 0.01 | [2] -0.006 | encorafenib 0.13 | [3] -0.021

MYLK (UniProt Q15746)
Sequence of UniProt Q15746 (Q15746 whole entry, looked up): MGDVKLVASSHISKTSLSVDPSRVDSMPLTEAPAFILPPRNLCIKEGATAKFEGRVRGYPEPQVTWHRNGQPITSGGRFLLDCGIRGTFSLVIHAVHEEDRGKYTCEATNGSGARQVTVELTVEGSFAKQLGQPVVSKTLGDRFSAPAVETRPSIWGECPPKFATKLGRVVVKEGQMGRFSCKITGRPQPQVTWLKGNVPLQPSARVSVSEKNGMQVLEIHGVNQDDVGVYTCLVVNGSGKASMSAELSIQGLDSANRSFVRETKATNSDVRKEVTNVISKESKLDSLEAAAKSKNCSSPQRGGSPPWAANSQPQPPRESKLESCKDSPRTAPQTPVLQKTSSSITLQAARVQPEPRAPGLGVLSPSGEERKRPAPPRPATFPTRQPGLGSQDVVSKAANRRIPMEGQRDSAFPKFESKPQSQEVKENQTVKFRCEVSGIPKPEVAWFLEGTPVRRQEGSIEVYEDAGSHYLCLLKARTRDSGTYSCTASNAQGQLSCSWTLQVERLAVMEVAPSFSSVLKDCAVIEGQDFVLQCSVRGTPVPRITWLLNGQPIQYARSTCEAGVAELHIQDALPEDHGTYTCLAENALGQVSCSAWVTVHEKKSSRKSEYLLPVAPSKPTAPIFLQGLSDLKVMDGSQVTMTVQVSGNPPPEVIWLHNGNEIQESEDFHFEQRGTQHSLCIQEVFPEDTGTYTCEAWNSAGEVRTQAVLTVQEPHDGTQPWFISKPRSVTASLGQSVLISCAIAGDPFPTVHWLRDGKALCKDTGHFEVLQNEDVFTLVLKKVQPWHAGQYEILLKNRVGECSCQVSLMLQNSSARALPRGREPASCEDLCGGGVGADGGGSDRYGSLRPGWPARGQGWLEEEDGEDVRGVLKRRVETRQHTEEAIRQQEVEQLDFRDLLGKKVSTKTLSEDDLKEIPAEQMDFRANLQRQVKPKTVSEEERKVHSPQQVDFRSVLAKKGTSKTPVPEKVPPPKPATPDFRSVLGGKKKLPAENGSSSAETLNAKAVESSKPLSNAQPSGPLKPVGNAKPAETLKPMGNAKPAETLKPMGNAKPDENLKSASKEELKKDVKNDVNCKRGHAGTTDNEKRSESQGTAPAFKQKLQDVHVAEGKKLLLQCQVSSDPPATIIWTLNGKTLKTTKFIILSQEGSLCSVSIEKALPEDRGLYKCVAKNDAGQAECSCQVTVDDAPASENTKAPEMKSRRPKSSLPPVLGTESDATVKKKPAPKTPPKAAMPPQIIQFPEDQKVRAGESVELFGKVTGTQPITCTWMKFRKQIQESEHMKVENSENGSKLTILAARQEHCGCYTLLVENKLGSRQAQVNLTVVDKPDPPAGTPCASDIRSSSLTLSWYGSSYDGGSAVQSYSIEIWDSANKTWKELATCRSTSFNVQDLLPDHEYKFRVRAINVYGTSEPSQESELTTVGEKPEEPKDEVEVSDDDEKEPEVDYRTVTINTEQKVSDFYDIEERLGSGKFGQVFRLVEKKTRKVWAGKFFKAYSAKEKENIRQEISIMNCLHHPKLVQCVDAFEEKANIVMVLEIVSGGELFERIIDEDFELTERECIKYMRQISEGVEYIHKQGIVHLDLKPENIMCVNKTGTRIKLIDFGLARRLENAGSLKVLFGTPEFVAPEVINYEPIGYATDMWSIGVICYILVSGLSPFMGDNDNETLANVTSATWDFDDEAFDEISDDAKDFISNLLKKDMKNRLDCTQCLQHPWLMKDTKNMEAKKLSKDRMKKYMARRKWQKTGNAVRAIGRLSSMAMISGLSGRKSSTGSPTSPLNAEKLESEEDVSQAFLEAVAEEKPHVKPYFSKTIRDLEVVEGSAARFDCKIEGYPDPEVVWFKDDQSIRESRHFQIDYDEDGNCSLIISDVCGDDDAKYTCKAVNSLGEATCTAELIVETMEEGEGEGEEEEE
inactive: saracatinib 0.177 | sotrastaurin -0.036 | alvocidib -0.091 | Tubastatin A 0.036 | [1] 0.716 | defactinib -0.034 | rucaparib -0.083 | [2] -0.079 | encorafenib 0.337 | [3] -0.216

NCOA7 (UniProt Q8NI08)
Sequence of UniProt Q8NI08 (Q8NI08 whole entry, looked up): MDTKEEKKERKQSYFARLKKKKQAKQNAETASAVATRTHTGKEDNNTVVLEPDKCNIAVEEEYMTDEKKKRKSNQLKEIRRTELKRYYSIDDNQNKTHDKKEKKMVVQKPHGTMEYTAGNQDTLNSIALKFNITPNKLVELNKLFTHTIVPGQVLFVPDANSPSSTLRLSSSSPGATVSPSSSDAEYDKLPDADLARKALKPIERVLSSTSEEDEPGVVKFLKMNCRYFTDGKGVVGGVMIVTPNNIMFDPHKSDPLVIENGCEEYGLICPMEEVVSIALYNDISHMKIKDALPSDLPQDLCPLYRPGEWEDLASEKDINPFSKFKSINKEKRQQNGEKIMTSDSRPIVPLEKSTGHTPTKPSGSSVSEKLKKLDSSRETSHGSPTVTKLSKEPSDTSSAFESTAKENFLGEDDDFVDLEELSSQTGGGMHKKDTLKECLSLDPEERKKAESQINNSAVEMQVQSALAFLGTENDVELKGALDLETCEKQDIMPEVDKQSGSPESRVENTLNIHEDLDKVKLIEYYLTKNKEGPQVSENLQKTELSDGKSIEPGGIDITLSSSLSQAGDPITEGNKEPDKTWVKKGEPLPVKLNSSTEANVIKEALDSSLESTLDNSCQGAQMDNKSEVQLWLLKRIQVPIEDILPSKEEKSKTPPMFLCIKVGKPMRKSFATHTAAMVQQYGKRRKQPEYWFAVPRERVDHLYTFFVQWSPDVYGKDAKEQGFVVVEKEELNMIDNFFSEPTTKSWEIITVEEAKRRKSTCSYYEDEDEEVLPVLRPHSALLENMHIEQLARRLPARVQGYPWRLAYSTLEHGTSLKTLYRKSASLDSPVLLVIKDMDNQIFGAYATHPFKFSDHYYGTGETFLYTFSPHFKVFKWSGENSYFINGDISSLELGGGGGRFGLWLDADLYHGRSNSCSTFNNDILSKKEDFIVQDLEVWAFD
inactive: saracatinib -0.05 | sotrastaurin -0.074 | alvocidib -0.052 | Tubastatin A -0.02 | [1] -0.011 | defactinib -0.099 | rucaparib -0.029 | [2] -0.064 | encorafenib 0.019 | [3] 0.039

MTMR14 (UniProt Q8NCE2)
Sequence of UniProt Q8NCE2 (Q8NCE2 whole entry, looked up): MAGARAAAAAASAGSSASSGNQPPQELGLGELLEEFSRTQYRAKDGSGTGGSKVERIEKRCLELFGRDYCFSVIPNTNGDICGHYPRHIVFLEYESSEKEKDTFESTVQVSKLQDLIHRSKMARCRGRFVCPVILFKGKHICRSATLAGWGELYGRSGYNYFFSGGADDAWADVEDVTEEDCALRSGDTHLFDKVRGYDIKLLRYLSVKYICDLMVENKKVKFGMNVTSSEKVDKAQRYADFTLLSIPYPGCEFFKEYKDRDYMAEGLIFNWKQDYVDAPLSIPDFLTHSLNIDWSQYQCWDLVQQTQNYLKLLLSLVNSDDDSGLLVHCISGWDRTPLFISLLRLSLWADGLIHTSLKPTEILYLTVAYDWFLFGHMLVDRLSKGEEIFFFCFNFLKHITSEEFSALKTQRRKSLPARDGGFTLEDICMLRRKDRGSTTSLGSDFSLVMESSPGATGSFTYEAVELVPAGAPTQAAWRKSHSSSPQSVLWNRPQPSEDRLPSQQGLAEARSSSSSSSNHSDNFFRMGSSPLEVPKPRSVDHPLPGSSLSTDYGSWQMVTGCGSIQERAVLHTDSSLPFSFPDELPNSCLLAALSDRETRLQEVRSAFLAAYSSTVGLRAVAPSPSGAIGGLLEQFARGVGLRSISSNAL
inactive: saracatinib -0.037 | sotrastaurin -0.042 | alvocidib -0.059 | Tubastatin A 0 | [1] 0.008 | defactinib -0.058 | rucaparib -0.017 | [2] -0.064 | encorafenib -0.026 | [3] 0.038

MSH6 (UniProt P52701)
inactive: saracatinib -0.142 | sotrastaurin -0.278 | alvocidib -0.255 | Tubastatin A 0.127 | [1] -0.049 | defactinib -0.379 | rucaparib -0.014 | [2] 0.102 | encorafenib 0.141 | [3] -0.098

NMT2 (UniProt O60551)
Sequence of UniProt O60551 (O60551 whole entry, looked up): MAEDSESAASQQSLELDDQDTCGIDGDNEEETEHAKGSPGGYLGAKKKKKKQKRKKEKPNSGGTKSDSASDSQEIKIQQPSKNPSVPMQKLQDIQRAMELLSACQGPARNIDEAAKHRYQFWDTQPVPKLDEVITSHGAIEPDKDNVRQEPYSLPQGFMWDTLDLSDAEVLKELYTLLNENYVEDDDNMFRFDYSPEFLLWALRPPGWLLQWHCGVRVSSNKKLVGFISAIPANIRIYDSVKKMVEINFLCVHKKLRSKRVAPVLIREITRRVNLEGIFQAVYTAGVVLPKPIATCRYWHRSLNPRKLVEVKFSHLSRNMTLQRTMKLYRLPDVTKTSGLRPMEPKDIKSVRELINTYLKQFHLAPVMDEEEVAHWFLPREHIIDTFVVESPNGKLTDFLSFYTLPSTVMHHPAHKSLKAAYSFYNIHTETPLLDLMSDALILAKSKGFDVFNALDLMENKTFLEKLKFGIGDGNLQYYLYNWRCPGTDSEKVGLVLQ
inactive: saracatinib -0.031 | sotrastaurin 0.007 | alvocidib -0.021 | Tubastatin A 0.008 | [1] 0.146 | defactinib -0.016 | rucaparib -0.04 | [2] -0.027 | encorafenib 0.02 | [3] 0.023

NCBP2AS2 (UniProt Q69YL0)
Sequence of UniProt Q69YL0 (Q69YL0 whole entry, looked up): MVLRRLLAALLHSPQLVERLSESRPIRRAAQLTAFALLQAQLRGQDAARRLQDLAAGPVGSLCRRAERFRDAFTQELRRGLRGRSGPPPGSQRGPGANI
inactive: saracatinib 0.056 | sotrastaurin 0.215 | alvocidib -0.004 | Tubastatin A -0.064 | [1] -0.005 | defactinib 0.013 | rucaparib -0.03 | [2] -0.081 | encorafenib 0.031 | [3] 0.031

MXRA7 (UniProt P84157)
Sequence of UniProt P84157 (P84157 whole entry, looked up): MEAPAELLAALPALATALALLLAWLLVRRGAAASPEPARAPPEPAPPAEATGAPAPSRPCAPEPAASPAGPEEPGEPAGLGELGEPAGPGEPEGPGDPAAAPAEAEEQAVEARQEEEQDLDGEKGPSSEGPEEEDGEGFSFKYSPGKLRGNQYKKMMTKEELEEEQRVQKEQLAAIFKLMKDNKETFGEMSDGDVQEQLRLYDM
inactive: saracatinib 0.127 | sotrastaurin 0.027 | alvocidib 0.048 | Tubastatin A -0.02 | [1] 0.007 | defactinib -0.104 | rucaparib -0.093 | [2] -0.033 | encorafenib 0.008 | [3] -0.025

NUDCD2 (UniProt Q8WVJ2)
inactive: saracatinib -0.115 | sotrastaurin -0.123 | alvocidib -0.139 | Tubastatin A 0.051 | [1] 0.002 | defactinib -0.256 | rucaparib -0.053 | [2] 0 | encorafenib 0.048 | [3] 0

MRPS25 (UniProt P82663)
inactive: saracatinib -0.097 | sotrastaurin -0.059 | alvocidib -0.039 | Tubastatin A 0.084 | [1] -0.021 | defactinib -0.072 | rucaparib 0.129 | [2] 0.233 | encorafenib -0.016 | [3] -0.017

MKRN2 (UniProt Q9H000)
inactive: saracatinib -0.203 | sotrastaurin -0.024 | alvocidib -0.002 | Tubastatin A 0.177 | [1] -0.08 | defactinib -0.049 | rucaparib 0.258 | [2] 0.007 | encorafenib 0.109 | [3] -0.005
